“And” between values parts separate entries of the source, which are not always exact repeats. Equal entries are not always repeated. About 83,000 compounds went through this panel and 20% of them were active in at least one assay; those are over-represented in the sample as a whole.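 Treatment: one concentration, 48 hours, 96-well format. Scoring: percent growth, with anything below 10 considered active.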 The source made the active and inactive calls.
These compounds were tested on MDA-MB-468 breast (assay: NCI-60 one-dose screen, 48 h (100 = growth as untreated, 0 = no growth, -100 = all killed)). Conditions: 10 µM unless noted.

Structure (SMILES) | growth
CC1=C([Se]CC(OC(=O)CC[Se]c2ccccc2)C(=O)NCCCCCC(=O)OCc2ccccc2)C(=O)c2ccccc2C1=O (configuration not stated) | -7.59% (active)
Cn1c(=O)c2nc3c(=O)n(C)c(=O)n(C)c3nc2n(C)c1=O | 92.1% (inactive)
CCc1cccc2c3c(sc12)C(c1ccc(Cl)cc1)C(C#N)=C(N)O3 (configuration not stated) | -7.98% (active)
O=S(=O)(Nc1ccc(-c2nc(-c3cccc(OCCN4CCOCC4)c3)c(-c3ccnc(Br)c3)[nH]2)cc1)c1ccccc1 | 1.46% (active)
CCn1c(O)c(/C=N/NC(=O)C(C)c2ccc(CC(C)C)cc2)sc1=S (configuration not stated) | 6.34% (active)
COc1ccc(C2CC(c3ccc(Nc4ccnc5cc(Cl)ccc45)cc3)=NN2C=O)cc1 (configuration not stated) | 9.91% (active)
COC(=O)[C@]12CC[C@@H](C)[C@H](C)[C@@H]1C1=CC[C@@H]3[C@@]4(C)C(C=O)=C[C@@](C)(COS(C)(=O)=O)C4[C@H](O)C[C@@]3(C)[C@]1(C)CC2 (some centres not stated) | -64.7% (active)
COc1ccc(OCC(=O)Nc2ccc(-c3nc4ccccc4s3)cc2C)cc1 | 7.38% (active)
Cc1c2c(cc[n+]1Cc1ccccc1)c1ccc(OCC3CCCCC3)cc1n2CC1CCCCC1 | -86.6% (active)
Nc1ccc(O)c(C(=O)O)c1 | 73.1% (inactive) and 9.23% (active) and 98.8% (inactive)
C#CC(=O)/C=C/CCCCCCC#CC(=O)CCC(=O)C#CCCCCCC/C=C/C(=O)C#C | -10% (active)
COC(=O)[C@@H](Cc1c[nH]c2ccccc12)NC(=O)[C@H](Cc1ccccc1)NCc1ccncc1 | 103% (inactive)

— PubChem BioAssay (NCI)
